# Test results from PubChem BioAssay (EPA / NIEHS).
# Calls of active or inactive are those of the source. The calls were made as follows: active = hit-call score of the fitted dose curve at least 0.9, where 1 is the maximum; inactive = score below 0.9.
# Columns and labels:
# Conditions in all cases: mRNA level, 48 h; actives raise or lower the signal
# [1] = read-out: Peroxisomal acyl-coenzyme A oxidase 1 (ACOX1) gene, ACOX1 (gene 51); experiment: LTEA_HepaRG_ACOX1: Life Technologies and Expression Analysis (LTEA) Assay for Peroxisomal acyl-coenzyme A oxidase 1 (ACOX1) gene using HepaRG (AID 2283467)
# How it was run: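 Human HepaRG hepatic cultures, 48 h treatment with test chemicals up to 100 uM. ACOX1 expression read by qRT-PCR relative to 0.5% DMSO vehicle.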
# [2] = read-out: Alkaline Phosphatase, Placental (ALPP) gene, ALPP (gene 250); experiment: LTEA_HepaRG_ALPP: Life Technologies and Expression Analysis (LTEA) Assay for Alkaline Phosphatase, Placental (ALPP) gene using HepaRG (AID 2283468);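 as to AC50: differentiated human HepaRG liver cells in serum-free induction medium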
# How it was run: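 HepaRG, 48 h plating then 48 h dosing, serum-free induction medium, 0.5% DMSO. 8 conc, half-log, max 100 uM, duplicates. Endpoint: ALPP transcript by qRT-PCR, housekeeping-normalized; gain or loss fitted vs DMSO.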
# [3] = read-out: Bcl-2 (BAD) gene, BAD (gene 572); experiment: LTEA_HepaRG_BAD: Life Technologies and Expression Analysis (LTEA) Assay for Bcl-2 (BAD) gene using HepaRG (AID 2283469)
# How it was run: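 Activity values reflect up- or down-regulation of BAD mRNA in human HepaRG hepatic cells treated 48 h in serum-free medium, with eight-point half-log dosing capped at 100 uM and 0.5% DMSO vehicle.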
# [4] = read-out: Bcl-2 (BAX) gene, BAX (gene 581); experiment: LTEA_HepaRG_BAX: Life Technologies and Expression Analysis (LTEA) Assay for Bcl-2 (BAX) gene using HepaRG (AID 2283470)
# How it was run: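 Human HepaRG cells treated in duplicate for 48 h across eight concentrations (max 100 uM, 0.5% DMSO); BAX expression measured by qRT-PCR.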
# [5] = read-out: adenosine kinase (ADK) gene, ADK (gene 132); experiment: LTEA_HepaRG_ADK: Life Technologies and Expression Analysis (LTEA) Assay for adenosine kinase (ADK) gene using HepaRG (AID 2283471)
# How it was run: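 Read-out is ADK transcript level measured by qRT-PCR and normalised to three housekeeping genes. Cells are human HepaRG, dosed for 48 h at up to 100 uM in 0.5% DMSO. Gain or loss of signal is fitted against DMSO controls.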
# [6] = read-out: Alpha-fetoprotein (AFP) gene, AFP (gene 174); experiment: LTEA_HepaRG_AFP: Life Technologies and Expression Analysis (LTEA) Assay for Alpha-fetoprotein (AFP) gene using HepaRG (AID 2283472)
# How it was run: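 Measures AFP mRNA change in HepaRG after 48 h chemical exposure (8 half-log concentrations, highest 100 uM, 0.5% DMSO). Fold change relative to DMSO, fitted in both directions.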
# [7] = read-out: Apolipoprotein A-V (APOA5) gene, APOA5 (gene 116519); experiment: LTEA_HepaRG_APOA5: Life Technologies and Expression Analysis (LTEA) Assay for Apolipoprotein A-V (APOA5) gene using HepaRG (AID 2283474)
# How it was run: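 Readout is APOA5 transcript level by qRT-PCR on Fluidigm dynamic arrays, normalized to three housekeeping genes. HepaRG cultures received chemicals for 48 h at up to 100 uM (half-log steps, 0.5% DMSO), with gain or loss scored relative to DMSO.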
# [8] = read-out: Apoptosis regulator Bcl-2 (Homo sapiens) (UniProt P10415); experiment: LTEA_HepaRG_BCL2: Life Technologies and Expression Analysis (LTEA) Assay for Bcl-2 gene using HepaRG (AID 2283475);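 also: BCL2 transcript by TaqMan qRT-PCR normalised to ACTB GAPDH and POLR2A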
# How it was run: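 Each chemical was tested in duplicate on HepaRG cultures held in serum-free induction medium for 48 h, highest concentration 100 uM with half-log dilutions. Transcript levels came from multiplexed qRT-PCR, normalised to housekeeping genes; activity was scored in either direction relative to DMSO.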
# [9] = read-out: Bcl-2 (BID) gene, BID (gene 637); experiment: LTEA_HepaRG_BID: Life Technologies and Expression Analysis (LTEA) Assay for Bcl-2 (BID) gene using HepaRG (AID 2283476)
# How it was run: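 Assay used HepaRG hepatic cells treated 48 h in serum-free medium with half-log dilutions from 100 uM. Endpoint: BID mRNA, qRT-PCR, normalized to ACTB/GAPDH/POLR2A.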
# Caspase-3 (Homo sapiens) = Caspase-3 (Homo sapiens) (UniProt P42574); experiment: LTEA_HepaRG_CASP3: Life Technologies and Expression Analysis (LTEA) Assay for cysteine-aspartic acid protease (CASP3) using HepaRG (AID 2283477)
# How it was run: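 Read-out is CASP3 mRNA level by TaqMan qRT-PCR in human HepaRG cells after 48 h chemical exposure. Eight half-log concentrations topping at 100 uM were tested in 0.5% DMSO; gain or loss was fitted relative to DMSO.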
# [10] = read-out: Cytochrome P450 (CYP24A1), CYP24A1 (gene 1591); experiment: LTEA_HepaRG_CYP24A1: Life Technologies and Expression Analysis (LTEA) Assay for Cytochrome P450 (CYP24A1) using HepaRG (AID 2283478)
# How it was run: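 HepaRG, 48 h chemical exposure, 8-pt half-log CRC from 100 uM, 0.5% DMSO vehicle, duplicates. Endpoint: CYP24A1 mRNA by Fluidigm TaqMan qRT-PCR, normalized ACTB/GAPDH/POLR2A; gain/loss fit vs DMSO.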
# [11] = read-out: Cytochrome P450 (CYP1A2), CYP1A2 (gene 1544); experiment: LTEA_HepaRG_CYP1A2: Life Technologies and Expression Analysis (LTEA) Assay for Cytochrome P450 (CYP1A2) using HepaRG (AID 2283479)
# How it was run: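 CYP1A2 transcript induction or loss, quantified by Fluidigm qRT-PCR against three housekeeping genes, was fitted bidirectionally against 0.5% DMSO controls. Human HepaRG cells received eight half-log concentrations from 100 uM over 48 h.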
# [12] = read-out: Cytochrome P450 (CYP2B6), CYP2B6 (gene 1555); experiment: LTEA_HepaRG_CYP2B6: Life Technologies and Expression Analysis (LTEA) Assay for Cytochrome P450 (CYP2B6) using HepaRG (AID 2283481)
# How it was run: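 HepaRG cells plated 48 h, switched to serum-free induction medium, then dosed 48 h (8 points, half-log from 100 uM, 0.5% DMSO). RNA isolated; CYP2B6 expression measured by qRT-PCR; gain or loss fitted relative to DMSO.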
# [13] = read-out: Cytochrome P450 2C19 (Homo sapiens) (UniProt P33261); experiment: LTEA_HepaRG_CYP2C19: Life Technologies and Expression Analysis (LTEA) Assay for CYP2C19 using HepaRG (AID 2283482)
# How it was run: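 Transcript levels of CYP2C19 were quantified by qRT-PCR after HepaRG cells were treated for 48 hours with test chemicals up to 100 uM (eight half-log concentrations, 0.5% DMSO vehicle). Gain or loss of signal was fitted relative to DMSO.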
# CYP2C8 (gene 1558) = experiment: LTEA_HepaRG_CYP2C8: Life Technologies and Expression Analysis (LTEA) Assay for CYP2C8 using HepaRG (AID 2283483)
# How it was run: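 This is a transcriptional endpoint in HepaRG cultures: 48 h exposure, highest concentration 100 uM. CYP2C8 mRNA is quantified by TaqMan qRT-PCR.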
# CYP2C9 (gene 1559) = experiment: LTEA_HepaRG_CYP2C9: Life Technologies and Expression Analysis (LTEA) Assay for CYP2C9 using HepaRG (AID 2283484)
# How it was run: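 Eight-point concentration-response (highest 100 uM, half-log dilutions) in HepaRG cells for 48 h; CYP2C9 expression by qRT-PCR normalized to ACTB, GAPDH, POLR2A. Bidirectional fit, DMSO baseline.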
# CYP2E1 (gene 1571) = experiment: LTEA_HepaRG_CYP2E1: Life Technologies and Expression Analysis (LTEA) Assay for CYP2E1 using HepaRG (AID 2283485)
# How it was run: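 Assay uses 48 h exposure of HepaRG hepatic cells, eight concentrations to 100 uM. Expression of CYP2E1 is quantified by TaqMan qRT-PCR with ACTB, GAPDH and POLR2A normalization; curves fitted in both directions relative to vehicle.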
# CYP4A11 (gene 1579) = experiment: LTEA_HepaRG_CYP4A11: Life Technologies and Expression Analysis (LTEA) Assay for CYP4A11 using HepaRG (AID 2283486)
# How it was run: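 HepaRG, 48 h chem exposure, 8 conc (100 uM top, half-log), 0.5% DMSO vehicle; qRT-PCR readout, housekeeping-gene normalized; bidirectional curve fit vs DMSO baseline.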
# BCL2L11 (gene 10018) = experiment: LTEA_HepaRG_BCL2L11: Life Technologies and Expression Analysis (LTEA) Assay for Bcl-2 (BCL2L11) gene using HepaRG (AID 2283473)
# How it was run: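 Read-out is BCL2L11 transcript level by qRT-PCR, normalized to three housekeeping genes and fitted bidirectionally against 0.5% DMSO vehicle. HepaRG cells received chemicals for 48 h in serum-free induction medium, 100 uM down in half-log dilutions.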
# [14] = read-out: cysteine-aspartic acid protease (CASP8), CASP8 (gene 841); experiment: LTEA_HepaRG_CASP8: Life Technologies and Expression Analysis (LTEA) Assay for cysteine-aspartic acid protease (CASP8) using HepaRG (AID 2283480)
# How it was run: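 Concentration-response in duplicate up to 100 uM (half-log steps, 0.5% DMSO) on differentiated HepaRG cultures for 48 h. Expression change of CASP8 mRNA is determined by TaqMan qRT-PCR with housekeeping-gene normalization.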
# Cytochrome P450 2C19 (Homo sapiens), sequence (P33261 whole entry, looked up): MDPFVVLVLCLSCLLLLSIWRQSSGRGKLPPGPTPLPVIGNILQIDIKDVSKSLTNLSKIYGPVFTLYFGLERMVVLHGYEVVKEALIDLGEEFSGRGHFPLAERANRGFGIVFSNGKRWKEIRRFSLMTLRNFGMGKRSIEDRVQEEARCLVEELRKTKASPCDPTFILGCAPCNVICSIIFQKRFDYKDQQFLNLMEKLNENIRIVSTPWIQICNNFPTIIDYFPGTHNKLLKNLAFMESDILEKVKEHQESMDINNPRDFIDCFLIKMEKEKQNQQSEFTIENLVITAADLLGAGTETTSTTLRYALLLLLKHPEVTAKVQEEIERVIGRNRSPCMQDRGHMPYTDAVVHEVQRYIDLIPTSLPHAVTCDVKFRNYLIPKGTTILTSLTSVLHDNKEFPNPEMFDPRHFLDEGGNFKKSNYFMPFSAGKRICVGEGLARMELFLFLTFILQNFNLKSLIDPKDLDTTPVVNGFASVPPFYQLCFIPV
# Apoptosis regulator Bcl-2 (Homo sapiens), sequence (P10415 whole entry, looked up): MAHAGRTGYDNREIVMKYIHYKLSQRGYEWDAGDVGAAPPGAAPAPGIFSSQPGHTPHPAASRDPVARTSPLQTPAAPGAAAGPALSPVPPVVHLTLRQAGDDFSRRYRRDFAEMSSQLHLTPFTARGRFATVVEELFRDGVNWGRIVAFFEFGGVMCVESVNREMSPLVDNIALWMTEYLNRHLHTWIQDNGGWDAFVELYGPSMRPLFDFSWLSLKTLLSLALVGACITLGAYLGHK
# Caspase-3 (Homo sapiens), sequence (P42574 whole entry, looked up): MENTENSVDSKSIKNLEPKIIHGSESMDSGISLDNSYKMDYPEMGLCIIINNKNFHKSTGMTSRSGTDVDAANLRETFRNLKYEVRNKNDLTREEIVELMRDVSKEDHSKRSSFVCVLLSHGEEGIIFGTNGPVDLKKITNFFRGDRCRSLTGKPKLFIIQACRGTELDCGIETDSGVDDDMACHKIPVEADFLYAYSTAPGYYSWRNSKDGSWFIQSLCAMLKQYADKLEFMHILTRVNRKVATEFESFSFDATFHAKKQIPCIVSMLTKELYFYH
structure (smiles),measurement,setting,value
CCCCCCCCOC(=O)c1ccccc1C(=O)OCCCCCCCC,outcome,[1],inactive
same,outcome,[2],inactive
same,outcome,[3],inactive
same,outcome,[4],inactive
same,outcome,[5],inactive
same,outcome,[6],inactive
same,outcome,[7],inactive
same,outcome,[8],inactive
same,outcome,[9],inactive
same,outcome,Caspase-3 (Homo sapiens),inactive
same,outcome,[10],inactive
same,outcome,[11],inactive
same,AC50,[12],16.3 µM (active)
same,outcome,[13],inactive
same,outcome,CYP2C8 (gene 1558),inactive
same,outcome,CYP2C9 (gene 1559),inactive
same,outcome,CYP2E1 (gene 1571),inactive
same,outcome,CYP4A11 (gene 1579),inactive
O=S(=O)(O)C(F)(F)C(F)(F)C(F)(F)C(F)(F)F,outcome,[1],inactive
same,outcome,[2],inactive
same,outcome,[3],inactive
same,outcome,[4],inactive
same,outcome,[5],inactive
same,outcome,[6],inactive
same,outcome,[7],inactive
same,outcome,[8],inactive
same,outcome,Caspase-3 (Homo sapiens),inactive
same,outcome,[10],inactive
same,outcome,[11],inactive
same,AC50,[12],52.5 µM (active)
same,outcome,[13],inactive
same,outcome,CYP2C8 (gene 1558),inactive
same,outcome,CYP2C9 (gene 1559),inactive
same,outcome,CYP2E1 (gene 1571),inactive
same,outcome,CYP4A11 (gene 1579),inactive
COS(=O)(=O)OC,outcome,[1],inactive
same,outcome,[2],inactive
same,outcome,[3],inactive
same,outcome,[4],inactive
same,outcome,[5],inactive
same,outcome,[6],inactive
same,outcome,BCL2L11 (gene 10018),inactive
same,outcome,[7],inactive
same,outcome,[8],inactive
same,outcome,Caspase-3 (Homo sapiens),inactive
same,outcome,[10],inactive
same,AC50,[11],31 µM (active)
same,outcome,[12],inactive
same,outcome,[13],inactive
same,outcome,CYP2C8 (gene 1558),inactive
same,outcome,CYP2C9 (gene 1559),inactive
same,outcome,CYP2E1 (gene 1571),inactive
same,outcome,CYP4A11 (gene 1579),inactive
CCCN(CCC)N=O,outcome,[1],inactive
same,outcome,[2],inactive
same,outcome,[3],inactive
same,outcome,[4],inactive
same,outcome,[5],inactive
same,outcome,[6],inactive
same,outcome,BCL2L11 (gene 10018),inactive
same,outcome,[7],inactive
same,outcome,[8],inactive
same,outcome,Caspase-3 (Homo sapiens),inactive
same,outcome,[10],inactive
same,outcome,[11],inactive
same,AC50,[12],11 µM (active)
same,outcome,[13],inactive
same,outcome,CYP2C8 (gene 1558),inactive
same,outcome,CYP2C9 (gene 1559),inactive
same,outcome,CYP2E1 (gene 1571),inactive
same,outcome,CYP4A11 (gene 1579),inactive
CCCCCCCCCc1ccc(O)cc1,outcome,[1],inactive
same,outcome,[2],inactive
same,outcome,[3],inactive
same,outcome,[4],inactive
same,outcome,[5],inactive
same,outcome,[6],inactive
same,outcome,[7],inactive
same,outcome,[8],inactive
same,outcome,Caspase-3 (Homo sapiens),inactive
same,outcome,[10],inactive
same,outcome,[11],inactive
same,outcome,[14],inactive
same,outcome,[12],inactive
same,outcome,[13],inactive
same,outcome,CYP2C8 (gene 1558),inactive
same,outcome,CYP2C9 (gene 1559),inactive
same,outcome,CYP2E1 (gene 1571),inactive
same,AC50,CYP4A11 (gene 1579),33.5 µM (active)
C[C@]12CCC(=O)C=C1CC[C@@H]1[C@@H]2CC[C@]2(C)C(=O)CC[C@@H]12,outcome,[1],inactive
same,AC50,[2],29.8 µM (active)
same,outcome,[3],inactive
same,outcome,[4],inactive
same,outcome,[5],inactive
same,AC50,[6],50 µM (active)
same,AC50,[7],50 µM (active)
same,outcome,[8],inactive
same,AC50,[9],50 µM (active)
same,outcome,Caspase-3 (Homo sapiens),inactive
same,outcome,[10],inactive
same,AC50,[11],50 µM (active)
same,outcome,[14],inactive
same,outcome,[12],inactive
same,AC50,[13],10.4 µM (active)
same,outcome,CYP2C8 (gene 1558),inactive
same,outcome,CYP2C9 (gene 1559),inactive
same,AC50,CYP2E1 (gene 1571),1.16 µM (active)
same,AC50,CYP4A11 (gene 1579),85.7 µM (active)
CCC(=O)O[C@H]1CC[C@H]2[C@@H]3CCC4=CC(=O)CC[C@]4(C)[C@H]3CC[C@]12C,outcome,[1],inactive
same,outcome,[2],inactive
same,outcome,[3],inactive
same,outcome,[4],inactive
same,outcome,[5],inactive
same,outcome,BCL2L11 (gene 10018),inactive
same,outcome,[7],inactive
same,outcome,[8],inactive
same,outcome,[9],inactive
same,outcome,Caspase-3 (Homo sapiens),inactive
same,outcome,[10],inactive
same,outcome,[11],inactive
same,AC50,[12],50 µM (active)
same,AC50,[13],3.23 µM (active)
same,outcome,CYP2C8 (gene 1558),inactive
same,outcome,CYP2C9 (gene 1559),inactive
same,AC50,CYP2E1 (gene 1571),3.12 µM (active)
same,AC50,CYP4A11 (gene 1579),1.16 µM (active)
